Our source for the binding signal values is paper PMC4053984, “DNA binding specificities of the long zinc-finger recombination protein PRDM9”.

Chain of PRDM9Cst (Mus musculus (CAST/EiJ)) (chain, as listed by the source): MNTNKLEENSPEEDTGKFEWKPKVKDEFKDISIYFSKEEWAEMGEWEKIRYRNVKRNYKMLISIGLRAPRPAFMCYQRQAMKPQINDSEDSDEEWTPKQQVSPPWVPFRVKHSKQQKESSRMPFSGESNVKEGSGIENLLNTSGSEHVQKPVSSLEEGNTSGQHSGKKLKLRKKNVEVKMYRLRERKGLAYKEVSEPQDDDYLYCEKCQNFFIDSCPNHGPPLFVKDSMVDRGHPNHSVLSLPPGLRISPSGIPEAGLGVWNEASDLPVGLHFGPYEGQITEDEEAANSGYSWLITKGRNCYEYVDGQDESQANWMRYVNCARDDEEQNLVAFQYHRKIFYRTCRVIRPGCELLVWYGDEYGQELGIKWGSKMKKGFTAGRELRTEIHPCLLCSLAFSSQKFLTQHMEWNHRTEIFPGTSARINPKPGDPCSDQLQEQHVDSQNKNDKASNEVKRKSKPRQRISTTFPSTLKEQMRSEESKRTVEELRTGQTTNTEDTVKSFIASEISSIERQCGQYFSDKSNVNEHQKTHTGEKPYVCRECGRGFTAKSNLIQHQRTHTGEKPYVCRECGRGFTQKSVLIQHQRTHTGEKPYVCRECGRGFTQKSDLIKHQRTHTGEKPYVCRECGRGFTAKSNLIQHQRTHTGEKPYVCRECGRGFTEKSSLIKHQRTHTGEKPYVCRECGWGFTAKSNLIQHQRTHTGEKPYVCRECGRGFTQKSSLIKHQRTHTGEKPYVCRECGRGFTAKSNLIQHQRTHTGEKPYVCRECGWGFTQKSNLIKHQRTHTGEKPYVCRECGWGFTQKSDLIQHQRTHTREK

This assay has as its target PRDM9Cst (Mus musculus (CAST/EiJ)). The assay can be described thus: competition EMSA; competition against biotin-labeled 75-bp Hlx1 B6 oligo; 10 mM Tris pH 7.5, 50 mM KCl, 1 mM DTT, 50 ng/ul poly(dI/dC), 0.05% NP-40, crude E. coli extract 3 ul in 20 ul; 1 h with unlabeled competitor, then 4 h with biotin-labeled 75-bp Hlx1; temperature not stated; high values mean tight binding. The settings on record: tags: N-terminal His tag (pBAD/HisB); dsDNA, one strand shown.
In the case of ATAGTGTGCAGAATTGGACCCTGCCCTTTCTTT, the binding signal was -0.1 Bmut (0 = wild type, -1 = scrambled).
Regarding ATAGTGCGCAGACTTGGACCCTGCCCTTTCTTT, the binding signal is -0.2 Bmut (0 = wild type, -1 = scrambled).
On to ATAGTGTGCAGTCTTGGACCCTGCCCTTTCTTT, for which the binding signal is -0.2 Bmut (0 = wild type, -1 = scrambled).
On to ATAGTGTGCAGACTTGGACCCTGCTCTTTCTTT, for which the binding signal was -0.2 Bmut (0 = wild type, -1 = scrambled).
The figure for ATACTGTGCAGACTTGGACCCTGCCCTTTCTTT is -0.1 Bmut (0 = wild type, -1 = scrambled); for ATAGTGTGCAGACTTGGACCCTGCCCTTTCTGT it is 0.09 Bmut (0 = wild type, -1 = scrambled); for ATAGTGTGCAGACTTCGACCCTGCCCTTTCTTT it is -0.2 Bmut (0 = wild type, -1 = scrambled).
TTAGTGTGCAGACTTGGACCCTGCCCTTTCTTT: the binding signal was 0 Bmut (0 = wild type, -1 = scrambled).
For the sequence ATAGTGTGCAGACTTGAACCCTGCCCTTTCTTT, the binding signal was 0.2 Bmut (0 = wild type, -1 = scrambled).
To ATAGTGTGCAGACTTGGACCATGCCCTTTCTTT belongs 0.07 Bmut (0 = wild type, -1 = scrambled); to ATAGTGTACAGACTTGGACCCTGCCCTTTCTTT, 0.1 Bmut (0 = wild type, -1 = scrambled).
Take ATAGTGTGCAGACCTGGACCCTGCCCTTTCTTT: the binding signal was 0 Bmut (0 = wild type, -1 = scrambled).
To ATAGTGTGCAGACTTGGACCTTGCCCTTTCTTT belongs 0.06 Bmut (0 = wild type, -1 = scrambled).
The figure for ATAGTGTGCAGACTTGGACTCTGCCCTTTCTTT is 0.01 Bmut (0 = wild type, -1 = scrambled); for ATAGTGTGCAGACTGGGACCCTGCCCTTTCTTT it is -0.3 Bmut (0 = wild type, -1 = scrambled).
The figure for ATAGTGGGCAGACTTGGACCCTGCCCTTTCTTT is -0.7 Bmut (0 = wild type, -1 = scrambled); for ATAGTGTGCAGACTTGGACCCTGCCCGTTCTTT it is 0.1 Bmut (0 = wild type, -1 = scrambled); for ATAGTGTGCAGACTTGGACCCTGCCCTTTCTTC it is 0.14 Bmut (0 = wild type, -1 = scrambled).
As to ATAGTGAGCAGACTTGGACCCTGCCCTTTCTTT, the binding signal was -0.3 Bmut (0 = wild type, -1 = scrambled).
For ATAGTGTGCAGACTTGGACGCTGCCCTTTCTTT, the binding signal is -0.1 Bmut (0 = wild type, -1 = scrambled).
Regarding ATAGTGTGGAGACTTGGACCCTGCCCTTTCTTT, the binding signal was 0.1 Bmut (0 = wild type, -1 = scrambled).
For the sequence ATAGTGTGCAGACTTGGACCCTGCCGTTTCTTT, the binding signal was 0.04 Bmut (0 = wild type, -1 = scrambled).
To ATAGTGTGCTGACTTGGACCCTGCCCTTTCTTT belongs -0.4 Bmut (0 = wild type, -1 = scrambled).
To ATAGTGTGCAGACTTGGACCCTGCCCTTTATTT belongs 0.05 Bmut (0 = wild type, -1 = scrambled); to ATAGTGTGCAGACTTGGTCCCTGCCCTTTCTTT, 0.1 Bmut (0 = wild type, -1 = scrambled); to ATAGTGTTCAGACTTGGACCCTGCCCTTTCTTT, -0.4 Bmut (0 = wild type, -1 = scrambled).
To ATAGTGTGCAGACTTTGACCCTGCCCTTTCTTT belongs 0 Bmut (0 = wild type, -1 = scrambled); to ATAGTGTGCAGACTTGGACCCTGCCCTTTCTCT, 0.13 Bmut (0 = wild type, -1 = scrambled); to ATAGTGTGCAGACGTGGACCCTGCCCTTTCTTT, -0.4 Bmut (0 = wild type, -1 = scrambled).
In the case of ATAGTGTGCAGACTTGGACCCTGACCTTTCTTT, the binding signal is -0.3 Bmut (0 = wild type, -1 = scrambled).
